This passage reports growth results from PubChem BioAssay (NCI).

About 83,000 compounds went through this panel and 20% of them were active in at least one assay; those are over-represented in the sample as a whole.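 Results are percent growth after 48 hours of single-concentration exposure. 100 means growth as in untreated cells, lower positive values show inhibition; negative values down to -100 show cell death.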 A number with no mark means an inactive call. The source made the active and inactive calls. How the source made its calls: active means growth percent below 10; inactive means the rest.

Some test systems named below: HCT-15 colon; HT29 colon; SNB-75 CNS; SNB-19 CNS; U251 CNS; PC-3 prostate; SK-MEL-5 melanoma; UACC-62 melanoma; LOX IMVI melanoma; SK-MEL-28 melanoma; SK-MEL-2 melanoma; EKVX NSCLC; SN12C renal; UO-31 renal; TK-10 renal; ACHN renal; CAKI-1 renal; A498 renal; CCRF-CEM leukemia; MOLT-4 leukemia.
Common to all, as to assay: NCI-60 one-dose screen, 48 h (100 = growth as untreated, 0 = no growth, -100 = all killed)
What all share (details): 10 µM unless noted

Regarding `Cc1ccc(-n2cc(/C=C/C(=O)c3ccc(O)cc3)c(-c3ccc(S(C)(=O)=O)cc3)n2)cc1`, the growth in the test with HCT-15 colon is 26%; with HT29 colon, 28.6%; in the test on SNB-75 CNS, 87.5%; in the test with SNB-19 CNS, 75.6%; in the test on U251 CNS, 72.3%; with PC-3 prostate, 69.9%. The growth in the test with SK-MEL-5 melanoma was 61.7%; in the test on UACC-62 melanoma, 59.6%; in the test with LOX IMVI melanoma, 41.9%; with SK-MEL-28 melanoma, 82.3%; with SK-MEL-2 melanoma, 101%; in the test on EKVX NSCLC, 91.4%. For the same compound, the growth in the test with SN12C renal is 63.5%; with UO-31 renal, 76.4%; in the test on TK-10 renal, 117%; in the test on ACHN renal, 67.7%; with CAKI-1 renal it was 73.4%; in the test with A498 renal, 99.2%. For the same compound, the growth is 48.8% in the test on CCRF-CEM leukemia and 34.8% in the test with MOLT-4 leukemia.
On to `Cn1ccnc1C(=O)/C=C/c1ccc(CNC(=O)c2ccc(S(F)(F)(F)(F)F)cc2)cc1`, for which the growth is -5.91% (active) in the test with HCT-15 colon; 10.4% with HT29 colon; 57.6% in the test with SNB-75 CNS; 3.58% (active) in the test on SNB-19 CNS; 8.6% (active) in the test on U251 CNS; 26.4% in the test on PC-3 prostate. In addition, the growth was 61.3% in the test with SK-MEL-5 melanoma; 31.2% in the test on UACC-62 melanoma; -80.3% (active) in the test on LOX IMVI melanoma; 82.4% in the test on SK-MEL-28 melanoma; 92.9% in the test on SK-MEL-2 melanoma; 40% with EKVX NSCLC. Moreover, the growth was 25.6% with SN12C renal; 34.7% with UO-31 renal; 91.1% in the test on TK-10 renal; 49.8% in the test on ACHN renal; 47% in the test with CAKI-1 renal; 73.5% with A498 renal. Also, the results for the growth with CCRF-CEM leukemia and in the test on MOLT-4 leukemia were 2.63% (active) and 0.864% (active), respectively.
Turning to `COc1cc2oc(-c3cccc(NC(=O)c4cc(N)ccc4Cl)c3)cc(=O)c2c(OC)c1OC`, the growth in the test with HCT-15 colon was 85.7%; with HT29 colon, 110%; with SNB-75 CNS it was 101%; in the test on SNB-19 CNS, 100%; with U251 CNS, 101%; in the test on PC-3 prostate, 97.9%. Besides, the growth in the test with SK-MEL-5 melanoma was 75.3%; in the test on UACC-62 melanoma, 94.4%; in the test with LOX IMVI melanoma it was 87.1%; in the test on SK-MEL-28 melanoma, 108%; in the test with SK-MEL-2 melanoma it was 110%; in the test on EKVX NSCLC, 91.4%. Besides, the growth in the test with SN12C renal was 100%; in the test on UO-31 renal, 80.9%; in the test on TK-10 renal it was 98.3%; in the test with ACHN renal, 95%; in the test with CAKI-1 renal, 87.9%; in the test on A498 renal it was 82.6%. Moreover, the growth with CCRF-CEM leukemia is 64.9%; with MOLT-4 leukemia it was 72.8%.
Turning to `COc1ccc(-c2nc(C(Cl)Cl)nc3cc(-c4ccccc4)nn23)cc1`, the growth was 4.52% (active) with HCT-15 colon; -20.2% (active) in the test on HT29 colon; -9.44% (active) with SNB-75 CNS; 5.79% (active) in the test with SNB-19 CNS; -51.7% (active) with U251 CNS; 35.5% in the test with PC-3 prostate. In addition, the growth was 34.1% with SK-MEL-5 melanoma; 37.9% in the test on UACC-62 melanoma; 23.7% with LOX IMVI melanoma; -46.4% (active) with SK-MEL-28 melanoma; 77.4% in the test on SK-MEL-2 melanoma; -3.98% (active) in the test with EKVX NSCLC. The growth in the test on SN12C renal was 29.1%; in the test on UO-31 renal it was 25.7%; with TK-10 renal, 33.1%; with ACHN renal, -55.3% (active); in the test on CAKI-1 renal it was -14.5% (active); in the test on A498 renal, -33.4% (active). Besides, the growth in the test on CCRF-CEM leukemia was 18.2%; with MOLT-4 leukemia it was 4.01% (active).
In the case of `NS(=O)(=O)c1ccc(Nc2nc(SCC(=O)c3ccc(Cl)cc3)nc3c2CCCC3)cc1`, the growth in the test on HCT-15 colon is 22.1%; in the test with HT29 colon, 8.57% (active); with SNB-75 CNS, 85.8%; in the test with SNB-19 CNS it was 65.9%; in the test on U251 CNS it was 51.3%; with PC-3 prostate, 31.4%. For the same compound, the growth in the test on SK-MEL-5 melanoma is 65.8%; with UACC-62 melanoma, 48.2%; in the test on LOX IMVI melanoma, 23.6%; in the test on SK-MEL-28 melanoma, 68.5%; in the test with SK-MEL-2 melanoma it was 67%; in the test on EKVX NSCLC, 47.8%. For the same compound, the growth was 25.6% in the test with SN12C renal; 38% in the test on UO-31 renal; 86.6% in the test with TK-10 renal; 42% in the test with ACHN renal; 43.2% in the test on CAKI-1 renal; 61.1% in the test on A498 renal. For the same compound, the growth is 41.1% in the test on CCRF-CEM leukemia and 38.4% with MOLT-4 leukemia.
As to `C=C(C)[C@@H]1CC[C@]2(COP(=O)(OCC)OCC)CC[C@]3(C)[C@H](CC[C@@H]4[C@@]5(C)CCCNC(C)(C)[C@@H]5CC[C@]43C)[C@@H]12`, the growth is 16.6% in the test with HCT-15 colon; 5.58% (active) with HT29 colon; 37% in the test on SNB-75 CNS; 58.3% with SNB-19 CNS; 37.4% with U251 CNS; 26.3% in the test with PC-3 prostate. The growth with SK-MEL-5 melanoma was 37.4%; in the test with UACC-62 melanoma, 80.3%; in the test on LOX IMVI melanoma it was -87.9% (active); in the test on SK-MEL-28 melanoma, -38.2% (active); with SK-MEL-2 melanoma, 92.7%; with EKVX NSCLC, 40.4%. Besides, the growth is 46.6% with SN12C renal; 30.9% in the test with UO-31 renal; 58.9% with TK-10 renal; 59.2% in the test with ACHN renal; 29.1% with CAKI-1 renal; 55% in the test with A498 renal. Further, the growth in the test with MOLT-4 leukemia was -29.8% (active).
Take `C#C[C@]1(O)CC[C@H]2[C@@H]3CC=C4c5sc(-c6cccc(O)c6)nc5CC[C@]4(C)[C@H]3CC[C@@]21C`: the growth with HCT-15 colon is -25.2% (active); in the test on HT29 colon, -13.7% (active); in the test on SNB-75 CNS it was -52.7% (active); in the test on SNB-19 CNS it was -19.8% (active); in the test with U251 CNS it was -47.6% (active); in the test with PC-3 prostate it was -54.7% (active). Further, the growth was -77.1% (active) in the test on SK-MEL-5 melanoma; -61.3% (active) in the test on UACC-62 melanoma; -62.4% (active) in the test on LOX IMVI melanoma; -68.8% (active) with SK-MEL-28 melanoma; -24.6% (active) in the test with SK-MEL-2 melanoma; 7.48% (active) with EKVX NSCLC. For the same compound, the growth in the test on SN12C renal was -48.6% (active); in the test on UO-31 renal, -30.4% (active); with TK-10 renal it was 2.76% (active); in the test with ACHN renal, -58.7% (active); with CAKI-1 renal, -19.9% (active); in the test with A498 renal, -66.9% (active). Further, the growth was -31.8% (active) with CCRF-CEM leukemia and -11.8% (active) in the test on MOLT-4 leukemia.
